# Test results: PubChem BioAssay (Tox21)
# Inconclusive results are not listed. Active and inactive are the calls of the source. Calls follow the shape of the dose curve; as a rule, active = well fitted curve in the direction sought with a large enough effect in the repeat runs; inconclusive = weak or mixed curves; inactive = no such curve, though single readings can be large; an effect the other way counts as inactive or inconclusive.
# System: not listed separately
# Assay: qHTS assay to identify small molecule antagonists of the estrogen receptor alpha (ER-alpha) signaling pathway using the BG1 cell line - cell viability counter screen (AID 743081);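 also: compound given together with 17beta-estradiol as the ER stimulus; nearly all actives have a fitted effect of over 45% in size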
# Details: BG1Luc4E2 viability, CellTiter-Fluor, 22 h; series mostly up to 70.3 µM; activity change, negative = cytotoxicity: at the top concentration
# % is scaled to controls: 0 for no effect and ±100 for the full control effect.
SMILES,"activity change, negative = cytotoxicity",Potency
C[C@@H]1CN(c2c(F)c(N)c3c(=O)c(C(=O)O)cn(C4CC4)c3c2F)C[C@H](C)N1,-4.6% (inactive),
CC1(C)C(=O)N(Cl)C(=O)N1Br,3.36% (inactive),
CCCCCCC,-1.49% [at 95 µM] (inactive),
CCC/C=C/CO,2.51% (inactive),
CCOC(=O)c1ccccc1O,,inactive
Cc1ccc([N+](=O)[O-])cc1Cl,6.3% [at 95 µM] (inactive),
OCCN1CCN(CCO)CC1,8.65% [at 95 µM] (inactive),
C=O,,inactive
CC/C=C\CCOC(=O)CCCCC,11.4% (inactive),
CCOc1ccc(NC(N)=O)cc1,-0.676% (inactive),
Clc1cccc(-c2cc(Cl)cc(Cl)c2)c1,8.64% (inactive),
CC1=CC(=O)CC(C)(C)C1=O,1.53% [at 95 µM] (inactive),
C=CCCCCCCCCO,11.9% (inactive),
CC1=NN(c2cc(Cl)c(S(=O)(=O)O)cc2Cl)C(=O)C1N=Nc1ccc(S(=O)(=O)O)cc1 (centres undefined),-4.84% (inactive),
O=C(O)C(=O)Cc1c[nH]c2ccccc12,8.51% (inactive),
CS(=O)(=O)c1ccc([C@@H](O)[C@@H](CF)NC(=O)C(Cl)Cl)cc1,13.7% [at 32.5 µM] (inactive),
COc1ccc2nc(NC(=O)Nc3ccccc3)sc2c1,4.89% (inactive),

SMILES,"activity change, negative = cytotoxicity",Potency
O=c1oc2c(O)c(O)cc3c(=O)oc4c(O)c(O)cc1c4c23,2.19% (inactive),
CCC(=O)Nc1ccc(O)cc1,9.85% (inactive),
Cc1nnc(SCC2=C(C(=O)O)N3C(=O)[C@@H](NC(=O)Cn4cnnn4)[C@H]3SC2)s1,0.203% (inactive),
Cc1ccc([N+](=O)[O-])c(N)c1,-0.171% (inactive),
CCCOCCC,12.8% (inactive),
C=CC1CO1 (centres undefined),15.4% [at 95 µM] (inactive),
Cc1ccc(C(C)C)cc1O,4.65% (inactive),
O=C1CCCCCCCCCCC(=O)OCCO1,-0.829% (inactive),
COc1cc(Cl)ccc1Cl,2.96% [at 95 µM] (inactive),
CCNCCO,22.7% (inactive),
CCc1nnc(NS(=O)(=O)c2ccc(N)cc2)s1,2.87% (inactive),
FC(F)(F)c1ccccc1,-0.823% (inactive),
CC(C)OC(C)C,-9.39% [at 95 µM] (inactive),
ClC(Cl)Cl,,inactive
CCCN(CCC)C(=O)C(CCC(=O)O)NC(=O)c1ccccc1 (centres undefined),-5.3% (inactive),
CC1(C)O[C@@H]2C[C@H]3[C@@H]4CCC5=CC(=O)CC[C@]5(C)[C@@]4(F)[C@@H](O)C[C@]3(C)[C@]2(C(=O)CCl)O1,-0.0093% [at 32.5 µM] (inactive),
O=C(O[C@@H](C(=O)O)[C@@H](OC(=O)c1ccccc1)C(=O)O)c1ccccc1,0.415% [at 95 µM] (inactive),

# Target: Aromatase (Homo sapiens) (UniProt P11511)
# Sequence (P11511 whole entry, looked up): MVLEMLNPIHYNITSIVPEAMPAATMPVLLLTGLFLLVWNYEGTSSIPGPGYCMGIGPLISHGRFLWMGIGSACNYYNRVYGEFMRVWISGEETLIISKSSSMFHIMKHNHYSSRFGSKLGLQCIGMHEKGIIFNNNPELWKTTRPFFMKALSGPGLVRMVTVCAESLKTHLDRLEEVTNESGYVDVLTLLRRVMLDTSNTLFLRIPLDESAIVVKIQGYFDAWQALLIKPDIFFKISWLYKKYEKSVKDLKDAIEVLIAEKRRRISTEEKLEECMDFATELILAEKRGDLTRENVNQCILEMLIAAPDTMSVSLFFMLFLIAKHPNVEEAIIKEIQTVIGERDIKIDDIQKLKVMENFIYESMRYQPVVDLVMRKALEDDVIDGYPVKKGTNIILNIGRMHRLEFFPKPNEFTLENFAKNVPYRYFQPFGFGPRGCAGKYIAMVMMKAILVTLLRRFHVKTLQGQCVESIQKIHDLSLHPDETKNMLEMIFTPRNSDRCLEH
# Assay: qHTS assay to identify aromatase inhibitors (AID 743083); also: nearly all actives have a fitted effect of over 55% in size
# Details: MCF-7 aro ERE, testosterone-driven ERE luciferase, 24 h; series mostly up to 70.3 µM; activity, negative = inhibition: at the top concentration
SMILES,"activity, negative = inhibition",Potency
C[C@@H]1CN(c2c(F)c(N)c3c(=O)c(C(=O)O)cn(C4CC4)c3c2F)C[C@H](C)N1,16.2% (inactive),
CC1(C)C(=O)N(Cl)C(=O)N1Br,-0.0009% (inactive),
CCCCCCC,15.2% [at 95 µM] (inactive),
CCOC(=O)c1ccccc1O,,inactive
Cc1ccc([N+](=O)[O-])cc1Cl,10.1% [at 95 µM] (inactive),
OCCN1CCN(CCO)CC1,4.05% [at 95 µM] (inactive),
COc1ccccc1OCC(O)COC(N)=O (centres undefined),1.3% [at 32.5 µM] (inactive),
C=O,,inactive
CC/C=C\CCOC(=O)CCCCC,-0.334% (inactive),
CCOc1ccc(NC(N)=O)cc1,14.4% (inactive),
Clc1cccc(-c2cc(Cl)cc(Cl)c2)c1,7.92% (inactive),
CC1=CC(=O)CC(C)(C)C1=O,-2.05% [at 95 µM] (inactive),
CN(CC1(C)CCCO1)S(=O)(=O)c1ccc(Cl)c(S(N)(=O)=O)c1 (centres undefined),-10.8% (inactive),
C=CCCCCCCCCO,-15.1% (inactive),
CC1=NN(c2cc(Cl)c(S(=O)(=O)O)cc2Cl)C(=O)C1N=Nc1ccc(S(=O)(=O)O)cc1 (centres undefined),10.2% (inactive),
O=C(O)C(=O)Cc1c[nH]c2ccccc12,-15.1% (inactive),
CS(=O)(=O)c1ccc([C@@H](O)[C@@H](CF)NC(=O)C(Cl)Cl)cc1,0.25% [at 32.5 µM] (inactive),
COc1ccc2nc(NC(=O)Nc3ccccc3)sc2c1,-8.03% (inactive),

SMILES,"activity, negative = inhibition",Potency
O=c1oc2c(O)c(O)cc3c(=O)oc4c(O)c(O)cc1c4c23,2.19% (inactive),
CCC(=O)Nc1ccc(O)cc1,5.52% (inactive),
Cc1nnc(SCC2=C(C(=O)O)N3C(=O)[C@@H](NC(=O)Cn4cnnn4)[C@H]3SC2)s1,3.4% (inactive),
Cc1ccc([N+](=O)[O-])c(N)c1,12.4% (inactive),
CCCOCCC,0.426% (inactive),
C=CC1CO1 (centres undefined),1.85% [at 95 µM] (inactive),
Cc1ccc(C(C)C)cc1O,-5.95% (inactive),
O=C1CCCCCCCCCCC(=O)OCCO1,-24.3% (inactive),
COc1cc(Cl)ccc1Cl,-2.69% [at 95 µM] (inactive),
CCNCCO,0.589% (inactive),
CCc1nnc(NS(=O)(=O)c2ccc(N)cc2)s1,5.17% (inactive),
FC(F)(F)c1ccccc1,-1.65% (inactive),
CC(C)OC(C)C,4.25% [at 95 µM] (inactive),
ClC(Cl)Cl,,inactive
CCCN(CCC)C(=O)C(CCC(=O)O)NC(=O)c1ccccc1 (centres undefined),5.11% (inactive),
CC1(C)O[C@@H]2C[C@H]3[C@@H]4CCC5=CC(=O)CC[C@]5(C)[C@@]4(F)[C@@H](O)C[C@]3(C)[C@]2(C(=O)CCl)O1,97.3% [at 32.5 µM] (inactive),
O=C(O[C@@H](C(=O)O)[C@@H](OC(=O)c1ccccc1)C(=O)O)c1ccccc1,-6.33% [at 95 µM] (inactive),
